# Measured values: PubChem BioAssay AID463173 (ICCB-Longwood Screening Facility, Harvard Medical School, 2010)
# About 4,300 (8.3%) of roughly 52,000 compounds were called active. Cut-off read from the data, not from the text of the source: active = survival mostly below about 52% (no sharp cut-off); inactive = mostly above about 56%. Only a selection was taken, and actives are over-represented in it overall.
# System: DeltatarO mutant
# Experiment: growth inhibition of S. aureus wild type versus tarO mutant, primary screen, teichoic acid synthesis inhibitors, RN4220, OD600 (AID 463173)
# Conditions: OD600, 18 h, active compounds read low, screened at 18.75 µg/mL (by protocol)
row,Compound,survival
1,CCOc1cc(C(=O)N2CCn3c4c(c5cc(C)ccc53)CCCC42)cc(OCC)c1OCC (configuration not stated),56% (inactive)
2,COc1ccc(NC(=O)C(CC(C)C)NS(=O)(=O)c2ccc3c(c2)oc(=O)n3C)cc1Cl (configuration not stated),127% (inactive)
3,Cc1ccc(CNC(=O)CSc2c(C(C)C)cnc3c2c(=O)n(C)c(=O)n3C)cc1,85% (inactive)
4,CC(C)NC(=O)Cc1ccc(Br)cc1,80% (inactive)
5,O=C(CSc1nnc2ccc3ccccc3n12)Nc1ccccc1Cl,76% (inactive)
6,Cc1cc(-c2ccccc2)nc2cc(C(=O)Nc3ccc(Cl)c(Cl)c3)nn12,52% (inactive)
7,COc1ccc(C(=O)N2CCC(c3ccncc3)CC2)cc1OC,-5% (active)
8,Cc1ccc(C(=O)N2CCC(C(=O)O)CC2)cc1,90% (inactive)
9,O=C(OCc1ccccc1F)c1ccc(-c2nnn(Cc3ccccc3)n2)cc1,122% (inactive)
10,COc1ccccc1CNC(=O)CCn1cnc2ccccc2c1=O,-5% (active)
11,Cc1cccc(CC(=O)NC2CC(=O)N(c3cccc(F)c3)C2)c1 (configuration not stated),67% (inactive)
12,CCSc1nnc(CNc2ccc(F)cc2)n1CC1CCCO1 (configuration not stated),91% (inactive)
13,CC(C)=NOC1=NS(=O)(=O)c2ccccc21,92% (inactive)
14,CCC(C(=O)Nc1cccc(Cl)c1C)n1nc(-c2ccc(C)cc2)ccc1=O (configuration not stated),41% (active)
15,COc1ccccc1-c1nnc(SCC(=O)c2ccc(F)cc2)n1-c1ccccc1,6% (active)
16,COc1ccccc1C(=O)Nc1ccc(C(=O)OCc2cc(=O)n3ccsc3n2)cc1,96% (inactive)
17,COc1ccc(S(=O)(=O)N(Cc2nc(-c3ccc(C)cc3)no2)C2CCCCC2)cc1,63% (inactive)
18,Cc1nn(C)c2c1c(-c1ccccc1)cc(=O)n2CC(=O)NC(C)(C)C,113% (inactive)
19,CCCCCOC(=O)c1ccc(Nc2nc(C(=O)OCC)nc3ccccc23)cc1,60% (inactive)
20,Cc1nn(-c2ccccc2)c(=O)c2ccccc12,92% (inactive)
21,COc1ccccc1N1CCN(c2cc(C)nc3c(-c4ccc(Cl)cc4)c(C)nn23)CC1,87% (inactive)
22,CCOc1ccc(NC(=O)CSc2nc3ccccc3nc2N2CCOCC2)cc1,87% (inactive)

row,Compound,survival
1,COc1ccc2c(c1)c(=O)c(S(=O)(=O)c1ccccc1)cn2CC(=O)Nc1ccc(C)c(Cl)c1,97% (inactive)
2,CCN(C(=O)C1CCN(S(=O)(=O)c2ccc3c(c2)CCCN3C(C)=O)CC1)c1cccc(C)c1,88% (inactive)
3,CCOc1ccc(CCNC(=O)CCCn2c(=O)c3cccn3c3cccnc32)cc1OCC,93% (inactive)
4,COc1ccc(NS(=O)(=O)c2ccc3nc(-c4ccccc4)[nH]c3c2)cc1,72% (inactive)
5,O=C(NCCc1ccccc1)c1ccc2c(c1)nc1n2CCOC1,109% (inactive)
6,O=C(O)CNCc1nc2ccccc2[nH]1,95% (inactive)
7,COc1ccc(CCNC(=O)Cn2c(-c3cccs3)cc3cc(F)ccc32)cc1OC,83% (inactive)
8,O=C1CN(C(=O)c2ccc(S(=O)(=O)N3CCCCC3)cc2)C(c2ccc(F)cc2)c2cc(Br)ccc2N1 (configuration not stated),77% (inactive)
9,CCCCOc1ccc(Cn2c(=O)sc3ccccc32)cc1,-1% (active)
10,CCc1ccc(C(=O)CC2(O)C(=O)N(CCc3ccccc3)c3ccc(Cl)cc32)cc1 (configuration not stated),19% (active)
11,COc1cccc(CN(C(=O)c2oc3ccccc3c2C)C2CCS(=O)(=O)C2)c1 (configuration not stated),69% (inactive)
12,COc1ccc(OC)c(NC(=O)CSc2c3c(nc4cc(Cl)ccc24)CCCC3)c1,86% (inactive)
13,Cc1ccc(OCC(=O)Nc2cccc(OCc3cc(=O)n4cccc(C)c4n3)c2)cc1C,122% (inactive)
14,Cc1ccc(NC(=O)CC2Nc3ccccc3NC2=O)cc1C (configuration not stated),58% (inactive)
15,CC(C)(C)c1ccc(Cn2c(Cc3ccccc3)nc3ccccc32)cc1,0% (active)
16,CCS(=O)(=O)NCC(c1ccco1)N1CCN(c2ccc(OC)cc2)CC1 (configuration not stated),91% (inactive)
17,COc1ccc(OC)c(NC(=O)CSC2=Nc3ccccc3C3=NC(CCC(=O)NCc4ccccc4)C(=O)N23)c1 (configuration not stated),0% (active)
18,COc1ccc(CNC(=O)CCc2nc(-c3ccc(OC)cc3)no2)cc1,96% (inactive)
19,OCCCn1c(-c2ccc(F)cc2)csc1=Nc1ccc(F)cc1,39% (active)
20,CCN(Cc1ccccc1)C(=O)CN1C(=O)COc2ccc(S(=O)(=O)N3CCCCCC3)cc21,95% (inactive)
21,COc1cc(OC)cc(C(=O)Nc2ccc(-c3nc4ccccc4s3)cc2C)c1,72% (inactive)
22,Cc1ccc(-c2nc3ccccn3c2Nc2ccc3c(c2)OCO3)o1,34% (active)

row,Compound,survival
1,COc1ccc(-n2nc(C)c3c(C(F)(F)F)cc(-c4cccnc4)nc32)cc1,56% (inactive)
2,Cc1cccc(NC(=O)c2sc3nc4n(c(=O)c3c2C)N=C(c2ccc(F)cc2)CS4)c1C,99% (inactive)
3,CCC1Oc2ccc(C)cc2N(CC(=O)N(Cc2ccc3c(c2)OCO3)CC2CCCO2)C1=O (configuration not stated),96% (inactive)
4,Cn1c(SCC(=O)c2ccc(F)cc2)nnc1-c1ccccc1Br,57% (inactive)
5,CCCCn1c(SCC(=O)NCc2ccc(C)cc2)nc2c(sc3ccccc32)c1=O,89% (inactive)
6,Cc1cccc(C)c1NC(=O)Cn1cc(S(=O)(=O)Cc2ccc(F)cc2)c2ccccc21,78% (inactive)
7,Cc1nn(C(=O)c2ccccc2)c(C)c1S(=O)(=O)N1CCCCCC1,89% (inactive)
8,CCOC(=O)c1cnc2ccc(OCC)cc2c1N1CCN(c2ccccc2F)CC1,0% (active)
9,Cc1cc(C)cc(OCC(=O)Nc2cccc3cccnc23)c1,73% (inactive)
10,CCN(CC)c1ccc(NC(=O)c2sc3ccccc3c2Cl)cc1,-2% (active)
11,O=C(CSc1nnc(-c2cccs2)o1)Nc1cccc(C(F)(F)F)c1,47% (active)
12,COc1ccc(CC(=O)NCc2ccc3c(c2)CCN3C(=O)c2ccccc2)cc1OC,82% (inactive)
13,Cc1ccc(-n2nc(C(=O)N3CCC(C)CC3)c(=O)n(C)c2=O)cc1,86% (inactive)
14,O=C(Nc1ccc(Cl)c(-c2nc3cc(Cl)ccc3o2)c1)c1cc([N+](=O)[O-])ccc1N1CCOCC1,111% (inactive)
15,O=C(CSc1oc(-c2ccco2)nc1S(=O)(=O)c1ccc(Br)cc1)c1ccc(Cl)cc1,52% (inactive)
16,COc1cccc(CSc2nc3n(n2)C(c2cccnc2)C(C(=O)Nc2ccccc2C)=C(C)N3)c1 (configuration not stated),74% (inactive)
17,CCc1ccc(N2C(=O)C3C(C(=O)OC)=NN(C(C)=O)C3C2=O)cc1 (configuration not stated),75% (inactive)
18,COc1ccc(OC)c(CCNC(=O)C2=C(C)C(=O)OC23CCC(C)CC3)c1 (configuration not stated),86% (inactive)
19,COc1ccccc1-c1cc2nc(C)c(CCC(=O)NCCc3ccc(SC)cc3)c(C)n2n1,81% (inactive)
20,O=S(=O)(c1ccc(Cl)cc1)c1nc(-c2ccccc2Br)oc1N1CCOCC1,59% (inactive)
21,CC1(C)c2ssc(=S)c2-c2ccccc2N1C(=O)CSC#N,106% (inactive)
22,COc1ccccc1NC(=O)CCS(=O)(=O)c1cc2c3c(c1)CCN3C(=O)CC2,99% (inactive)

row,Compound,survival
1,Cc1cccc(OCCSc2nc3ccccc3n2CC(=O)N2CCOCC2)c1,44% (active)
2,COc1ccc(-c2cn3c(n2)sc2cc(C(=O)NCCCN4CCCCCC4)ccc23)cc1,64% (inactive)
3,COc1ccc(C2C(=O)N(C3CCC(C)CC3)CC(=O)N2Cc2ccc(C)cc2)cc1OC (configuration not stated),86% (inactive)
4,Cc1ccc(S(=O)(=O)Nc2cc3c(C(=O)OCc4ccccc4)c(C)oc3c3ccccc23)c(C)c1,56% (inactive)
5,Cc1cc(C)c(NC(=O)c2cc(CN3CCOCC3)on2)c(C)c1,70% (inactive)
6,O=C(NCCc1ccc(Cl)cc1)C1CCN(c2ncnc3c2nc2n3CCCCC2)CC1,89% (inactive)
7,COC(=O)c1cc2occc2n1CC(=O)Nc1cccc(SC)c1,102% (inactive)
8,CCOC(=O)c1ccc(NC(=O)C(CC)Sc2nc3ncccc3o2)cc1 (configuration not stated),81% (inactive)
9,Cc1nccn1S(=O)(=O)c1c(C(C)C)cc(C(C)C)cc1C(C)C,86% (inactive)
10,COc1cc(CNc2ccc3[nH]c(=O)[nH]c3c2)cc(Cl)c1OCc1ccccc1F,78% (inactive)
11,CCCCn1c(CNC(=O)C23CC4CC(CC(C4)C2)C3)nnc1SCC(=O)Nc1ccc(C)cc1,36% (active)
12,CCCOc1ccc(CC2C(=O)Nc3ccc(Br)cc32)cc1 (configuration not stated),0% (active)
13,COc1ccc(C2c3cccn3CCN2S(=O)(=O)c2ccc([N+](=O)[O-])cc2)cc1 (configuration not stated),69% (inactive)
14,CCSc1oc(-c2ccc(F)cc2)nc1S(=O)(=O)c1ccc(C)cc1,45% (inactive)
15,CCCn1c2ccccc2c2cnn(CC(=O)NCc3cc(OC)ccc3OC)c(=O)c21,122% (inactive)
16,O=c1c2cnn(-c3ccc(F)cc3)c2ncn1Cc1ccc(F)cc1,106% (inactive)
17,COc1ccc(Cl)cc1NC(=O)CSc1nc2ccccc2nc1N1CCCCC1,27% (active)
18,CC1CCCN(c2nc3c(-c4ccc(Cl)cc4)nnn3c3ccccc23)C1 (configuration not stated),87% (inactive)
19,Cc1cc(N2CCN(c3ccc(F)cc3)CC2)n2nc(-c3ccc(Cl)cc3)nc2n1,49% (inactive)
20,CCN(CC)C(=O)Cn1c(SCCOc2ccc(Cl)cc2)nc2ccccc21,43% (active)
21,COc1ccc2oc(=O)c(-c3nnc(-c4ccccc4)o3)cc2c1,69% (inactive)
